# Source: PMC7862700, “An all-to-all approach to the identification of sequence-specific readers for epigenetic DNA modifications on cytosine”
# What was measured:
# Assay in all cases: DAPPL (digital affinity profiling via proximity ligation, sequencing); 10 mM Tris-HCl pH 7.5, 50 mM NaCl, 1 mM DTT, 4% glycerol, room temperature, 30 min; GST-TFs on glutathione beads, 16-mer random dsDNA library, 0.1% formaldehyde crosslink after washing; high values mean tight binding
# [1] = target: T1, FLI1 (Homo sapiens, UniProt Q01543 1-452); conditions: protein: recombinant; tags: N-terminal GST; dsDNA, one strand shown
# T1 sequence: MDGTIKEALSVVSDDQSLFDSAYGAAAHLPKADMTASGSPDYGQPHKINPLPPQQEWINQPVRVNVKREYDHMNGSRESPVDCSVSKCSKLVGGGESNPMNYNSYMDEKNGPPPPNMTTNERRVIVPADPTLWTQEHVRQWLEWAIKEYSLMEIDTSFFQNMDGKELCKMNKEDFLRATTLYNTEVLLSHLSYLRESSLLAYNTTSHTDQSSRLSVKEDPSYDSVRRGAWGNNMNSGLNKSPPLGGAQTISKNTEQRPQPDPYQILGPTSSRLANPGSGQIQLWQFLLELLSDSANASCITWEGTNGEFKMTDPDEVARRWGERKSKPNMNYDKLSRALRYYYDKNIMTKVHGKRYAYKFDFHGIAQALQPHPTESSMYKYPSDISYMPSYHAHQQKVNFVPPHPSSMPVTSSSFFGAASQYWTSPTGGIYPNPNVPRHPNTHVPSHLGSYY
# Method in brief: (§1)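 The binding signal reported is, for every hexamer, its read frequency for a factor over its read frequency for the tag-only sample. Reads came from pools of yeast-expressed, GST-fused human transcription factors on glutathione beads, barcoded with DNA and mixed with that sample, which were incubated with 200 nmole of a random double-stranded 16-mer DNA library in Tris/NaCl/DTT/glycerol buffer at room temperature for 30 min. After washing, the pools were crosslinked with 0.1% formaldehyde, proximity-ligated with BsaI/T4 ligase for 1 h at 37 °C, PCR-amplified and sequenced on an Illumina NextSeq500.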
# [2] = target: T2, ELK1 (Homo sapiens, UniProt P19419 1-428); conditions: protein: recombinant; tags: N-terminal GST; dsDNA, one strand shown
# T2 sequence: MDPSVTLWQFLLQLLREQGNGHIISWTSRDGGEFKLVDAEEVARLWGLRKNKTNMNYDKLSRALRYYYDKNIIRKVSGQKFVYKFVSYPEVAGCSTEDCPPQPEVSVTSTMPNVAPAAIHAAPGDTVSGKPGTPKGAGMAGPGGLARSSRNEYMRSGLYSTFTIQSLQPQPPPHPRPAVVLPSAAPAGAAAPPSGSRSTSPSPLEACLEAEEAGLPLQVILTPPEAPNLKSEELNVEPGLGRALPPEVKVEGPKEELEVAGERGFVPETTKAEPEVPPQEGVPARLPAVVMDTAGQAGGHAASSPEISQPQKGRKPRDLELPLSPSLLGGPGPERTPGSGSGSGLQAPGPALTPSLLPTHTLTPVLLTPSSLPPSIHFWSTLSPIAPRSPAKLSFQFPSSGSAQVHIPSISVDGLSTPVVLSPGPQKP
# Method in brief: as §1
# [3] = target: T3, GABPA (Homo sapiens, UniProt Q06546 1-454); conditions: protein: recombinant; tags: N-terminal GST; dsDNA, one strand shown
# T3 sequence: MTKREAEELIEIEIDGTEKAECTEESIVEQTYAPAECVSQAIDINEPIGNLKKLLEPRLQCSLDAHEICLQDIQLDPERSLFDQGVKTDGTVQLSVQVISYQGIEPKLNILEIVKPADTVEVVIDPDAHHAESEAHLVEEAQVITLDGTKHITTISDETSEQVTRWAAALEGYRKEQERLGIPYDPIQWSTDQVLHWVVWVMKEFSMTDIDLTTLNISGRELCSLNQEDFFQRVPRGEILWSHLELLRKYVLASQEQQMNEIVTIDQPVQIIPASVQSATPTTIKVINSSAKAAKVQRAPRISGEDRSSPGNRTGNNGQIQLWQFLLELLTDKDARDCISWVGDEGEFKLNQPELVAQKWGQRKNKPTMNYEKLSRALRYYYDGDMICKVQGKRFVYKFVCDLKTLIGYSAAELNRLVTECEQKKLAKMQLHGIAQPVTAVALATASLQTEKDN
# Method in brief: as §1
# [4] = target: T4, ERG (Homo sapiens, UniProt P11308 1-479); conditions: protein: recombinant; tags: N-terminal GST; dsDNA, one strand shown
# T4 sequence: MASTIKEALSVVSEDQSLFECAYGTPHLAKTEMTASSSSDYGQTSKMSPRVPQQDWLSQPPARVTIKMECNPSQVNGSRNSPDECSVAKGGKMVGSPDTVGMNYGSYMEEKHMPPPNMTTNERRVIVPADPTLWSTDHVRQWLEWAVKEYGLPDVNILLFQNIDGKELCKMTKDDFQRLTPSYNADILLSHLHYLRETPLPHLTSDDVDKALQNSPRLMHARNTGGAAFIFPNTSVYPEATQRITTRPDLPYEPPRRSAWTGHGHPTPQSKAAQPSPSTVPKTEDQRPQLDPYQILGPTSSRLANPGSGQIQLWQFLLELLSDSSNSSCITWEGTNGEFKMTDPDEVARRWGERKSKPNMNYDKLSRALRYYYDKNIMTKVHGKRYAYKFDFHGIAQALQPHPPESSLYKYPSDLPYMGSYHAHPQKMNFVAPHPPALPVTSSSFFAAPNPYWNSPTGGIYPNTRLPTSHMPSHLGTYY
# Method in brief: as §1
# [5] = target: ELF1 (Homo sapiens, UniProt P32519 1-619); conditions: protein: recombinant; tags: N-terminal GST; dsDNA, one strand shown
# Sequence of ELF1 (P32519 whole entry): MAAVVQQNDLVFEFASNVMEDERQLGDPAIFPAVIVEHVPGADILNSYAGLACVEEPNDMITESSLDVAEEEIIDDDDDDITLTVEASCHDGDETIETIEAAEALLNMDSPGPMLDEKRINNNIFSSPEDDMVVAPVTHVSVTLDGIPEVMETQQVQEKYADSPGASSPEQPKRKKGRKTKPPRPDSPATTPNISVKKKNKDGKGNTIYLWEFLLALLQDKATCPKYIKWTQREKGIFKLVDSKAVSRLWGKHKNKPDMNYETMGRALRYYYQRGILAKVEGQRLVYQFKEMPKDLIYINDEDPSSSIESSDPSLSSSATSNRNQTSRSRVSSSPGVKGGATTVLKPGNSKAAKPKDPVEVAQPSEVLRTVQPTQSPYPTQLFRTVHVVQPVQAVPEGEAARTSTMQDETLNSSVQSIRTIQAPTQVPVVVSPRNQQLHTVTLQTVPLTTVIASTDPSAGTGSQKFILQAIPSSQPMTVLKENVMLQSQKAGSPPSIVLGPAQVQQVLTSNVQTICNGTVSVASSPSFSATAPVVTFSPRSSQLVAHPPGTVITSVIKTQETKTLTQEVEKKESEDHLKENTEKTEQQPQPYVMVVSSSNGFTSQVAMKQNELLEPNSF
# Method in brief: as §1
# [6] = target: T5, EHF (Homo sapiens, UniProt Q9NZC4 1-300); conditions: protein: recombinant; tags: N-terminal GST; dsDNA, one strand shown
# T5 sequence: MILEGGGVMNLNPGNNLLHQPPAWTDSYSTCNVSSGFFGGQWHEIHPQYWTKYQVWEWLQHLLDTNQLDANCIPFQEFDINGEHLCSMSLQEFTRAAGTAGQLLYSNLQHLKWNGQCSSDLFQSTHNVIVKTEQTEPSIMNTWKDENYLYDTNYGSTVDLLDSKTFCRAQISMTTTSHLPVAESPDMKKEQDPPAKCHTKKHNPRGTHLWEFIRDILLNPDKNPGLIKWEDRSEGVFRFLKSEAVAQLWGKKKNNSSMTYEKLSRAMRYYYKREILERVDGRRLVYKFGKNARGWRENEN
# Method in brief: as §1
# [7] = target: SPI1 (Homo sapiens, UniProt P17947 1-270); conditions: protein: recombinant; tags: N-terminal GST; dsDNA, one strand shown
# Method in brief: as §1
# [8] = target: SPIB (Homo sapiens, UniProt Q01892 1-262); conditions: protein: recombinant; tags: N-terminal GST; dsDNA, one strand shown
# Sequence of SPIB (Q01892 whole entry): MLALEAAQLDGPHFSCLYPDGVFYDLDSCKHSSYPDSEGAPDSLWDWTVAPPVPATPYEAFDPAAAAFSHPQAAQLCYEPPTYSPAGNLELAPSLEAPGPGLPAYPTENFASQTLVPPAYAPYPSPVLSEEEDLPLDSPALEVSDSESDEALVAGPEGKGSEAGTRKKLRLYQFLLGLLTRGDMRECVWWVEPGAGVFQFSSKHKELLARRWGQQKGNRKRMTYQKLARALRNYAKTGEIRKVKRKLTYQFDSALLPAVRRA
# Method in brief: as §1
# [9] = target: T6, ELK3 (Homo sapiens, UniProt P41970 1-407); conditions: protein: recombinant; tags: N-terminal GST; dsDNA, one strand shown
# T6 sequence: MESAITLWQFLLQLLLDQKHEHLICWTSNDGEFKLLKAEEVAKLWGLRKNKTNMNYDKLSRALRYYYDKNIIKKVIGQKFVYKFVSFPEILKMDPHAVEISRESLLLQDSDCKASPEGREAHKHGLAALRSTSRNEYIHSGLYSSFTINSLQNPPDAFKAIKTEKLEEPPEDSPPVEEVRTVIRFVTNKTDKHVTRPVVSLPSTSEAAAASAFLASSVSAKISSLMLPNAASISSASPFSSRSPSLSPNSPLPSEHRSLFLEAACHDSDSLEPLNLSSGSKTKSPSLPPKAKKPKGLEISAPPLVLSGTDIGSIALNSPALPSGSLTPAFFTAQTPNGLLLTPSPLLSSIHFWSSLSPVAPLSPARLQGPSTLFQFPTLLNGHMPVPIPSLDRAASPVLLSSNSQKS
# Method in brief: as §1
# [10] = target: T7, FEV (Homo sapiens, UniProt Q99581 1-238); conditions: protein: recombinant; tags: N-terminal GST; dsDNA, one strand shown
# T7 sequence: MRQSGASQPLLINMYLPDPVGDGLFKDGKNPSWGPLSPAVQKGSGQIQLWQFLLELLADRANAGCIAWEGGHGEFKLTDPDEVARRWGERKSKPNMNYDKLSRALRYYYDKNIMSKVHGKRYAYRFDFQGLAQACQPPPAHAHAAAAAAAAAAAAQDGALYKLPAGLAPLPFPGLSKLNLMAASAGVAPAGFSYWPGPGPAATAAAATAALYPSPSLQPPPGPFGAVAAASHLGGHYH
# Method in brief: as §1
# [11] = target: ETV5 (Homo sapiens, UniProt P41161 1-510); conditions: protein: recombinant; tags: N-terminal GST; dsDNA, one strand shown
# Sequence of ETV5 (P41161 whole entry): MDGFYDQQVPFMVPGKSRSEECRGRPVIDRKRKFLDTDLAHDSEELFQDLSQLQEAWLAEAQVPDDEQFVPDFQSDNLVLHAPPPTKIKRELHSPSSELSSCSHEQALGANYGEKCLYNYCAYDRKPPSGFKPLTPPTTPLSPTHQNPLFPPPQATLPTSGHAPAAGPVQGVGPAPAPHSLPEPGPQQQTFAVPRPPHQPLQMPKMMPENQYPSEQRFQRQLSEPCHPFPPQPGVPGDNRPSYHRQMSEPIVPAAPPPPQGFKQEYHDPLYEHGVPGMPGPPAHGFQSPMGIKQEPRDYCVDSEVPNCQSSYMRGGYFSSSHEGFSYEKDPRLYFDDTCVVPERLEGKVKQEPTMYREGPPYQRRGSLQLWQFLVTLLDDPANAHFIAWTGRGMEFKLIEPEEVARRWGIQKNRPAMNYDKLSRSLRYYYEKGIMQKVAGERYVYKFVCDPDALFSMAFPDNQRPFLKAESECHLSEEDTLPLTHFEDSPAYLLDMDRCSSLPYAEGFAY
# Method in brief: as §1
# [12] = target: HSF1 (Homo sapiens, UniProt Q00613 1-529); conditions: protein: recombinant; tags: N-terminal GST; chain copies: 3; dsDNA, one strand shown
# Sequence of HSF1 (Q00613 whole entry): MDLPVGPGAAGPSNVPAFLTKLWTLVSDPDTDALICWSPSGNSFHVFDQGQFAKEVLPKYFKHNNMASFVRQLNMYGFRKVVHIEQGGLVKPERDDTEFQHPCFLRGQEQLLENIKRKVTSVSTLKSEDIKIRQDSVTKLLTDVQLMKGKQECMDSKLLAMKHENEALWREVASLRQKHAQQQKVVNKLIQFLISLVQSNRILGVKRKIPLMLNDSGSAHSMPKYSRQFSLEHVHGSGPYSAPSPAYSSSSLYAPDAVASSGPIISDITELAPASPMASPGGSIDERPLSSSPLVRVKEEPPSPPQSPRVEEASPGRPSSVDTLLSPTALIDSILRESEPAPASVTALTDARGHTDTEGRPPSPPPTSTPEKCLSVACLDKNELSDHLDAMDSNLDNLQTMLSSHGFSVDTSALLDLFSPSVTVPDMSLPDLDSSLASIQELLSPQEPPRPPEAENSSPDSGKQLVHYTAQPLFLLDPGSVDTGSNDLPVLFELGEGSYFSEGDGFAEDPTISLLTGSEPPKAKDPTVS
# Method in brief: as §1
# [13] = target: T8, SPIC (Homo sapiens, UniProt Q8N5J4 1-248); conditions: protein: recombinant; tags: N-terminal GST; dsDNA, one strand shown
# T8 sequence: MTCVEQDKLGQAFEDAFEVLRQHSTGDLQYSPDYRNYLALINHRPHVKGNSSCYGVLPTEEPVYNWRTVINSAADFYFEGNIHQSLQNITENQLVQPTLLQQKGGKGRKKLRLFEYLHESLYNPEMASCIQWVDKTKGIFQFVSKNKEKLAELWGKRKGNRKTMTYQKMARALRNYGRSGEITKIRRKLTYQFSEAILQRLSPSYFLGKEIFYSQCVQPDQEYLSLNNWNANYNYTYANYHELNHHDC
# Method in brief: as §1
# [14] = target: ELF4 (Homo sapiens, UniProt Q99607 1-663); conditions: protein: recombinant; tags: N-terminal GST; dsDNA, one strand shown
# Sequence of ELF4 (Q99607 whole entry): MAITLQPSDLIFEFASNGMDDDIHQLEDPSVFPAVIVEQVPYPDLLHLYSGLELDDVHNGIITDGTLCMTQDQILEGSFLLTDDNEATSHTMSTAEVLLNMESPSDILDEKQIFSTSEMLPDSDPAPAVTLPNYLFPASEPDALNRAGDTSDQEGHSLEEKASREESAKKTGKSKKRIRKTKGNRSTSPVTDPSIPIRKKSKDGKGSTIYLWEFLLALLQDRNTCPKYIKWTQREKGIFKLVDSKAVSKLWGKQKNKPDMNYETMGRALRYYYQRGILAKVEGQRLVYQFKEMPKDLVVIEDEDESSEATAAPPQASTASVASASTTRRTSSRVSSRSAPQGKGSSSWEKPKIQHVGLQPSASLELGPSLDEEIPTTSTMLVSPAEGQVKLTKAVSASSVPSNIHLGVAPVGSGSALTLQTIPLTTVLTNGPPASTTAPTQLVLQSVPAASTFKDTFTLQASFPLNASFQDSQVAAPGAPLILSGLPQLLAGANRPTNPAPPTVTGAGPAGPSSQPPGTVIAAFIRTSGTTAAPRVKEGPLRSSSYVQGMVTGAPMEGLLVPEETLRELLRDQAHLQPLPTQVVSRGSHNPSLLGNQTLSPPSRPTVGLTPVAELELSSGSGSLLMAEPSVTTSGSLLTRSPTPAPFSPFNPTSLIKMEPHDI
# Method in brief: as §1
# [15] = target: T9, ELK4 (Homo sapiens, UniProt P28324-2 1-405); conditions: protein: recombinant; tags: N-terminal GST; dsDNA, one strand shown
# T9 sequence: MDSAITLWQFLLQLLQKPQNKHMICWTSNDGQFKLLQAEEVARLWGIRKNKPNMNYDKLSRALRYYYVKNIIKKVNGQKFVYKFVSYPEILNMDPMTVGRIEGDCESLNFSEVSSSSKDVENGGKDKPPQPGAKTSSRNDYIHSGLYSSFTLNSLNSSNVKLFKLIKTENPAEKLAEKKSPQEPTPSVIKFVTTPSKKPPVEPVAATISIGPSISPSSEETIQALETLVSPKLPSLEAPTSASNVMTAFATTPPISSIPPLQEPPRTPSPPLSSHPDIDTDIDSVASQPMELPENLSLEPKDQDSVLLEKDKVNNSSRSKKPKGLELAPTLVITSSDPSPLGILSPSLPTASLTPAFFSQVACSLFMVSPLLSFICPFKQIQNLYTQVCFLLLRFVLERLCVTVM
# Method in brief: as §1
# [16] = target: T10, ETV2 (Homo sapiens, UniProt O00321 1-342); conditions: protein: recombinant; tags: N-terminal GST; dsDNA, one strand shown
# T10 sequence: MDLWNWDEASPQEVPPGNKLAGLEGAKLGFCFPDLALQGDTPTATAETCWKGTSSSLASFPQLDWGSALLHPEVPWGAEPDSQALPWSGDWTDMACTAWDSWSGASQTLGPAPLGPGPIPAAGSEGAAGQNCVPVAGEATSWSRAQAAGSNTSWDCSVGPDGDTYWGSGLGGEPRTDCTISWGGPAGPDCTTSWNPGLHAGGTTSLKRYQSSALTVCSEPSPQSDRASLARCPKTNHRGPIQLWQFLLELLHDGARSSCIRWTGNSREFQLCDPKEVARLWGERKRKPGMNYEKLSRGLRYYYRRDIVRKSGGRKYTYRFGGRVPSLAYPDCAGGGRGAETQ
# Method in brief: as §1
# [17] = target: T11, ELF3 (Homo sapiens, UniProt P78545 1-371); conditions: protein: recombinant; tags: N-terminal GST; dsDNA, one strand shown
# T11 sequence: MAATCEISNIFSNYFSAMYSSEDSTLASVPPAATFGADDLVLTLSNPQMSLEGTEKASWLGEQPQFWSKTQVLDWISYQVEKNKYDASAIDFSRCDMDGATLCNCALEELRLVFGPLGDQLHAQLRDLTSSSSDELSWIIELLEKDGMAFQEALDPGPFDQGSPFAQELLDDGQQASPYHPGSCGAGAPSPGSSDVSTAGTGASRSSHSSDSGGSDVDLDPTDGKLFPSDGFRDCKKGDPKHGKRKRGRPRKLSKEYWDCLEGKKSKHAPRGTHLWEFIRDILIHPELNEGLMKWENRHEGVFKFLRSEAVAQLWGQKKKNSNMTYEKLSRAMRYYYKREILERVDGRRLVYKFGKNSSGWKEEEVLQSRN
# Method in brief: as §1
# [18] = target: ETV1 (Homo sapiens, UniProt P50549 1-477); conditions: protein: recombinant; tags: N-terminal GST; dsDNA, one strand shown
# Sequence of ETV1 (P50549 whole entry): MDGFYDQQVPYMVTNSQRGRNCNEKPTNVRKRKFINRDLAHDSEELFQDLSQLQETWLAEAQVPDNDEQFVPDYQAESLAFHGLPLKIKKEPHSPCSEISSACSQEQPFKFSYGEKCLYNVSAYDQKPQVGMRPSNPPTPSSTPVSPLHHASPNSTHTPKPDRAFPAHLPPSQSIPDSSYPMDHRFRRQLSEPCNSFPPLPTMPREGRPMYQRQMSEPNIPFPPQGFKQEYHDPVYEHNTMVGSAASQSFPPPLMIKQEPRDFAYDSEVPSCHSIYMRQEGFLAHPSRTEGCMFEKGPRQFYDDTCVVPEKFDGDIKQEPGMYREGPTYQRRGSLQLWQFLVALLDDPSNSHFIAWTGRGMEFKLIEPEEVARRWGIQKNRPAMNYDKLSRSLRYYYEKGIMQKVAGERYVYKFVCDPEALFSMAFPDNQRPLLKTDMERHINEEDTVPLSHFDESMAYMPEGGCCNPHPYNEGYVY
# Method in brief: as §1
sequence,measurement,setting,value
CGACCC,binding signal,[1],"1.42 fold enrichment (6-mer frequency, TF over GST control)"
same,binding signal,[2],"1.46 fold enrichment (6-mer frequency, TF over GST control)"
same,binding signal,[3],"1.44 fold enrichment (6-mer frequency, TF over GST control)"
same,binding signal,[4],"1.22 fold enrichment (6-mer frequency, TF over GST control)"
same,binding signal,[5],"1.26 fold enrichment (6-mer frequency, TF over GST control)"
same,binding signal,[6],"1.29 fold enrichment (6-mer frequency, TF over GST control)"
same,binding signal,[7],"1.23 fold enrichment (6-mer frequency, TF over GST control)"
same,binding signal,[8],"1.21 fold enrichment (6-mer frequency, TF over GST control)"
same,binding signal,[9],"1.37 fold enrichment (6-mer frequency, TF over GST control)"
same,binding signal,[10],"1.17 fold enrichment (6-mer frequency, TF over GST control)"
same,binding signal,[11],"1.3 fold enrichment (6-mer frequency, TF over GST control)"
same,binding signal,[12],"1.03 fold enrichment (6-mer frequency, TF over GST control)"
same,binding signal,[13],"1.23 fold enrichment (6-mer frequency, TF over GST control)"
same,binding signal,[14],"1.31 fold enrichment (6-mer frequency, TF over GST control)"
same,binding signal,[15],"1.17 fold enrichment (6-mer frequency, TF over GST control)"
same,binding signal,[16],"1.39 fold enrichment (6-mer frequency, TF over GST control)"
same,binding signal,[17],"1.2 fold enrichment (6-mer frequency, TF over GST control)"
same,binding signal,[18],"1.23 fold enrichment (6-mer frequency, TF over GST control)"
